# Test results taken from PubChem BioAssay (NCI).
# The panel holds about 79,000 compounds, 15% with a hit somewhere; the sample as a whole holds those more often. Unmarked numbers belong to inactive results. Active and inactive are the calls of the source. Rule as the data show it: active = growth inhibition above about 70%; inactive = the rest. *1 amine or outer side, *2 acyl side, *3 side chain or, on linkers, in order; H or OH if unused. Where a SMILES comes first, the peptide text is derived from it. Bridges are numbered along the chain shown (N, C = ends). Roman numbers before positions name the chains, in order. [ ]: non-standard residue; d: D form. Actinocin(1to9) = Cc1c2oc3c(C)ccc(C(=O)[*:2])c3nc-2c(C(=O)[*:1])c(N)c1=O; NMeV = CN[CH](C(=O)O)C(C)C; Sar = CNCC(=O)O
# How the values were obtained:
# [1] = NCI Yeast Anticancer Drug Screen. Data for the rad50 strain (AID 155);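 also: 0% = growth of vehicle-only cultures of the same strain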; conditions: S. cerevisiae rad50 strain growth inhibition; at 50.0 µM; hits give high values
# In short: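 Inhibition values express reduced yeast growth in compound-treated cultures relative to vehicle-treated controls.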
# [2] = NCI Yeast Anticancer Drug Screen. Data for the mec2-1 strain (AID 157); conditions: S. cerevisiae mec2-1 strain, at 50.0 µM, hits give high values
# In short: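 Mutant yeast (mec2-1) grown with compound; growth inhibition relative to vehicle control reported.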
# [3] = NCI Yeast Anticancer Drug Screen. Data for the sgs1 mgt1 strain (AID 161);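 also: 0% = growth of cultures given vehicle only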; conditions: S. cerevisiae sgs1 mgt1 strain, at 50.0 µM, hits give high values
# In short: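 Compounds are added to genetically altered yeast, and growth is compared with cultures given vehicle alone to give percent inhibition.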
# [4] = NCI Yeast Anticancer Drug Screen. Data for the cln2 rad14 strain (AID 165);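 also: 0% = growth equal to vehicle treated cultures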; conditions: S. cerevisiae cln2 rad14 strain, at 50.0 µM, hits give high values
# In short: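 Readout is yeast growth inhibition versus vehicle-treated controls, using a strain with cln2 and rad14 alterations exposed to compound.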
# [5] = NCI Yeast Anticancer Drug Screen. Data for the bub3 strain (AID 167); conditions: S. cerevisiae bub3 mutant strain, at 50.0 µM, hits give high values
# In short: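 Steps: expose the mutant yeast strain to compound; grow alongside vehicle-treated cultures; measure growth; express inhibition against the vehicle cultures.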
# [6] = NCI Yeast Anticancer Drug Screen. Data for the mlh1 rad18 strain (AID 175); conditions: S. cerevisiae mlh1 rad18 strain growth inhibition; at 50.0 µM; hits give high values
# In short: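 Genetically defined yeast (DNA repair-deficient) exposed to compounds; growth inhibition determined relative to vehicle.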
Structure (SMILES),growth inhibition [1],growth inhibition [2],growth inhibition [3],growth inhibition [4],growth inhibition [5],growth inhibition [6]
"CCC(C)C1NC(=O)C(NC(=O)c2c3nc4c(C(=O)NC5C(=O)NC(C(C)C)C(=O)N6CCCC6C(=O)N(C)CC(=O)N(C)C(C(C)C)C(=O)OC5C)ccc(C)c4oc-3c(C)c(=O)c2N)C(C)OC(=O)C(C(C)C)N(C)C(=O)CN(C)C(=O)C2CCCN2C1=O (stereo unspecified) (I: TIP[Sar][NMeV] / II: TVP[Sar][NMeV]; ester I:1-I:C, II:1-II:C; linker I:N-II:N via Actinocin(1to9); configuration not given here)",88% (active),92.2% (active),91.2% (active),88.3% (active),89.8% (active),85.7% (active)
O=C1/C(=C\c2ccccc2)C2OCC=C3CN4CCC56c7ccccc7N1C5C2C3CC46 (stereo unspecified),-18.6%,-33.1%,-3.9%,-3.25%,-19.9%,-9.05%
Nc1ccc(CCC(=O)Nc2ccc(S(=O)(=O)F)cc2)c(Cl)c1,82.9% (active),84% (active),85.3% (active),92% (active),92% (active),96.5% (active)
NNC(N)=O,1.3%,23.1%,-38.9%,-18.3%,-13.2%,-14.8%
CN(C)c1ccc(C=O)cc1.[C-]#[O+].[C-]#[O+].[C-]#[O+].[Cr],-66.2%,-35.5%,-57.5%,1%,-18.4%,-38.9%
N#C[S-].N#C[S-].[Ni+2].c1ccc([PH+](c2ccccc2)c2ccccc2)cc1.c1ccc([PH+](c2ccccc2)c2ccccc2)cc1,35.5%,33.7%,50%,14.3%,34.2%,63%
O=[N+]([O-])c1ccc(SSC(Cl)(Cl)Cl)cc1,33%,94.2% (active),93.5% (active),13.4%,78.5% (active),84.4% (active)
N#CCCCCN=[N+]=[N-],-4%,27.1%,-12.6%,3.25%,20.4%,-8.35%
OCCCNCc1cccnc1,9.55%,-3.05%,-0.75%,29.2%,-3.8%,25.9%
COc1ccc2c(c1O)-c1cc(O)cc3c1C(C2)N(CCCl)CC3 (stereo unspecified),63.4%,29.1%,64.6%,15.8%,-10.3%,48.7%
Cc1ccc(N=C(C(c2ccccc2)c2ccccc2)N(CCCl)CCCl)cc1,24.2%,3.45%,19.9%,13.3%,18.1%,24.1%
O=C(NC1CCCCC1)C(Cl)(Cl)Cl,-3.1%,-18.3%,-1.85%,-52%,-4.75%,-5.2%
CC(Cl)CN1CCN(CC(C)Cl)CC1 (stereo unspecified),2.95%,-16.7%,34.4%,4.4%,31.9%,-10.3%
Oc1cc(Cl)ccc1Cl,98.2% (active),99% (active),98.6% (active),96.5% (active),99% (active),98.8% (active)
CN(C)P1(=O)NCC(C(C)(C)C)CO1 (stereo unspecified),26.4%,-21.1%,-5.3%,21.6%,-0.1%,-16.8%
[Cl][Hg][c]1ccccc1N=Nc1ccccc1,91.7% (active),98.5% (active),94.4% (active),97% (active),98% (active),94.5% (active)
C=CCOC(=O)Cc1ccccc1,20.5%,-5.35%,4.9%,-31.9%,-39.2%,-3.9%
O=c1cc(N2CCNCC2)nc2ccccn12,2.9%,4.4%,4.95%,1.4%,6.95%,6.35%
CCC[CH2][Sn]([Cl])([Cl])[CH2]CCC.c1ccncc1,95.5% (active),97.5% (active),98.2% (active),98.3% (active),98.2% (active),98% (active)
COc1ccc([Se]c2ccc(OC)cc2OC)c(OC)c1,-19.1%,-39%,2.8%,-18.3%,8.5%,-13.2%
NC(c1ccccc1)C(Cl)c1ccccc1 (stereo unspecified),-6.9%,-54.3%,3.15%,-20.8%,14.9%,-7.55%

Structure (SMILES),growth inhibition [1],growth inhibition [2],growth inhibition [3],growth inhibition [4],growth inhibition [5],growth inhibition [6]
CC(=O)[O-].CC(=O)[O-].O=C(N/N=C/c1cc(Cl)cc(Cl)c1O)c1ccncc1.[Ni+2],-12.6%,18.4%,19.1%,-22.2%,-0.05%,16.9%
Nc1ccc(C(=O)O)c([As](O)O)c1,-6.95%,8.55%,-1%,4.35%,-4.3%,0.65%
Nc1nc(-c2cccc(S(=O)(=O)F)c2)cs1,42.5%,20.8%,55.5%,41.5%,51.1%,34.6%
CCOC(OCC)c1ccccc1.[C-]#[O+].[C-]#[O+].[C-]#[O+].[Cr],25.1%,21.4%,33%,13.9%,32.7%,8.8%
CC1=C(C)C(=O)O[C@@H]([C@](C)(O)[C@]2(O)CC[C@@]3(O)[C@@H]4C[C@H](O)[C@]5(O)[C@@H](O)C=CC(=O)[C@]5(C)[C@H]4CC[C@]23C)C1,21.9%,11.2%,7.1%,23.2%,9.5%,-52.8%
c1ccc(-c2c[se]nn2)cc1,4.65%,-10.1%,-2.6%,-26.6%,-11.2%,10.1%
COc1ccc(C2=CCN(c3ccc(C)cc3)P(=O)(N(CCCl)CCCl)O2)cc1 (stereo unspecified),46.8%,74% (active),68.9%,81.1% (active),90.8% (active),77.4% (active)
O=C1OC(C(O)CO)C(O)=C1OC[N+]1(CCCl)CCN(CCCl)CC1 (stereo unspecified),11.8%,12.7%,4.9%,4.7%,10.3%,9.4%
CN1CCC2(CC1)COCc1ccccc12,-9.4%,-5.55%,-2.7%,-19.1%,11.2%,4.8%
C[N+](C)(C)CC1(COC(=O)C(O)(c2ccccc2)c2ccccc2)CCCCC1,-3.5%,6.45%,-16.8%,-7.2%,-2.95%,5.05%
CCC1(CC)C(=O)NC(=NCCCC(N)C(=O)O)NC1=O (stereo unspecified),8.75%,-3.05%,8.15%,11.4%,23.6%,7.4%
O=NN1CCCCC1,-18.2%,7.1%,28.4%,-15.1%,0.15%,18.9%
CCOC(OCC)c1ccc2c(c1)OCO2,5.65%,-5.75%,13.2%,4.7%,-0.05%,11.8%
COP1(=S)OCC2OC(n3cc(C)c(=O)[nH]c3=O)CC2O1 (stereo unspecified),0.55%,-17.2%,-12.8%,-9.1%,23.1%,-9.25%
O=C(CCCN1CCC2(CC1)C(=O)NCN2c1ccccc1)c1ccccc1,-17.6%,-2.65%,-0.85%,-18.4%,2.35%,-2.15%
COc1cc(C2c3cc4c(cc3[C@@H](OC)[C@H]3COC(=O)C23)OCO4)cc(OC)c1O (stereo partly specified),89.5% (active),90% (active),86.4% (active),85.1% (active),89.3% (active),88.7% (active)
CCOP(=O)(OCC)C(O)c1ccc(Cl)cc1 (stereo unspecified),-5.1%,-13.8%,-0.6%,-9.35%,22.3%,-11.3%
COC(=O)C(C)N(CCCl)P1(=O)OCCCN1CCCl (stereo unspecified),49.2%,24.8%,-6.15%,8.7%,-20.6%,20.6%
c1cc(C2N3CCCN2CC3)ccn1 (stereo unspecified),10%,-27.7%,-34%,-19.9%,-2.35%,-15.2%
C=C[CH2][Sn]([Br])([c]1ccccc1)[c]1ccccc1,99.3% (active),99.2% (active),99.2% (active),98.8% (active),98.8% (active),99.3% (active)
